Experiment [1] can be described thus: antimalarial activity against Dd2 strain (AID 2302;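 active means growth inhibition above 50% at the single 2 µM test dose, taken to imply half-maximal potency below 2 µM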;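 further: 0% = DMSO untreated growth and 100% = chloroquine plus artemisinin killed control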). Particulars: P. falciparum Dd2 in RBCs, LDH growth readout, 72 h; at 2 µM; stronger effect = higher value.
Experiment [2] in a line: human hepatoma cell viability loss – ATP luminescence, cytotoxicity control for P. falciparum antimalarial project, primary screen (AID 2303;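 active means inhibition above 50%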;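 further: 0% = DMSO wells and 100% = digitonin-killed cells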). Particulars: HepG2 viability, 24-48 h, at 10 µM, stronger effect = higher value.
Experiment [3] concerns the target L-lactate dehydrogenase (Plasmodium falciparum (isolate CDC / Honduras)) (UniProt Q27743). Put plainly: PfLDH activity inhibition – cell lysate, 3D7 strain, counter-screen for P. falciparum growth inhibition project (AID 2304).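 Further: 0% = vehicle and 100% = reference inhibitor.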 The settings on record: P. falciparum 3D7 crude extract, LDH APAD/NBT absorbance; at 2 µM; stronger effect = higher value. (The purpose of a counterscreen is to sort out artefacts and off-target activity.)

A short description of experiment [4]: inhibition of 3D7 malaria parasite growth – strain 3D7 (AID 2306).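 Further: 0% = DMSO wells and 100% = chloroquine plus artemisinin control wells.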 The settings on record: P. falciparum 3D7 erythrocytic growth, LDH absorbance, 72 h; at 2 µM; stronger effect = higher value.
Experiment [5] deals with Calcium-dependent protein kinase 1 (Plasmodium falciparum (isolate 3D7)) (UniProt P62344). Description: PfCDPK1 kinase inhibitors, biochemical, TCAMS library (AID 1159585; cut-off not given, nearly all actives have IC50 up to about 0.98 µM;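 further: inhibitors leave more ATP so luminescence rises with inhibition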). The settings on record: recombinant PfCDPK1, Kinase-Glo ATP depletion luminescence. (In general: Kinase-Glo reads ATP consumption through a luciferase reaction.)
Calcium-dependent protein kinase 1 (Plasmodium falciparum (isolate 3D7)), sequence (P62344 whole entry, looked up): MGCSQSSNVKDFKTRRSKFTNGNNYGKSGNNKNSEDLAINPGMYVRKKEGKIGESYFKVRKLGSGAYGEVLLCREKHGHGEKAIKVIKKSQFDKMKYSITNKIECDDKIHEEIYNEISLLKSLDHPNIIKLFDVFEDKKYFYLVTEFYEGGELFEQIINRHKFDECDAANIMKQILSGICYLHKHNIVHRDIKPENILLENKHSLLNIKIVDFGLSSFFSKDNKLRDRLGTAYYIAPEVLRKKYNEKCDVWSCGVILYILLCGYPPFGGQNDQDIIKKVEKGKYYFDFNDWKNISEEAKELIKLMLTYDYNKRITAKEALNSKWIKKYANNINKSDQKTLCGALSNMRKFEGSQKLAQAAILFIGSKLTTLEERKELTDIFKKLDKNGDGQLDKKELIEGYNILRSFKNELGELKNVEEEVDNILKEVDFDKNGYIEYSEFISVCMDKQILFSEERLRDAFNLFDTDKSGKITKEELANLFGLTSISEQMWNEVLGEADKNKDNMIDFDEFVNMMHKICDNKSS
The target in experiment [6] is Plasmodium falciparum protein kinase 6 (PK6, PF3D7_1337100) (UniProt Q8IDW1). Put plainly: PfPK6 kinase inhibitors, biochemical, TCAMS library (AID 1159586). Particulars: recombinant PfPK6, Kinase-Glo ATP depletion luminescence.
Plasmodium falciparum protein kinase 6 (PK6, PF3D7_1337100), sequence (Q8IDW1 1-305): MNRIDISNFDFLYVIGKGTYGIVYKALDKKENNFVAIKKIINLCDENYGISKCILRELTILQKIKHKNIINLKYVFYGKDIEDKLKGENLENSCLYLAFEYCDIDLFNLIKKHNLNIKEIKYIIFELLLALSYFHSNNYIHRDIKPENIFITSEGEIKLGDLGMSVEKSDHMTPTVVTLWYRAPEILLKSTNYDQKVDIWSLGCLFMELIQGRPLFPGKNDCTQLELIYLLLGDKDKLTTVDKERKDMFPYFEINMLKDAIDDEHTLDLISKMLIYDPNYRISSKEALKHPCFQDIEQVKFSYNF
Experiment [7] has as its target Protein kinase 7 (PK7), Plasmodium falciparum 3D7 (PF3D7_0213400) (UniProt Q7YTF7). Put plainly: inhibition of Plasmodium PK7 catalytic activity – biochemical, TCAMS antimalarial set, Kinase-Glo luminescence (AID 1159587). The settings on record: recombinant PfPK7, Kinase-Glo ATP depletion luminescence.
Experiment [8] deals with Calcium-dependent protein kinase 4 (Plasmodium falciparum (isolate 3D7)) (UniProt Q8IBS5). Put plainly: PfCDPK4 kinase inhibitors, biochemical, TCAMS library (AID 1159588; cut-off not given, nearly all actives have IC50 up to about 0.91 µM). Particulars: recombinant PfCDPK4, Kinase-Glo ATP depletion luminescence.
Calcium-dependent protein kinase 4 (Plasmodium falciparum (isolate 3D7)), sequence (Q8IBS5 whole entry, looked up): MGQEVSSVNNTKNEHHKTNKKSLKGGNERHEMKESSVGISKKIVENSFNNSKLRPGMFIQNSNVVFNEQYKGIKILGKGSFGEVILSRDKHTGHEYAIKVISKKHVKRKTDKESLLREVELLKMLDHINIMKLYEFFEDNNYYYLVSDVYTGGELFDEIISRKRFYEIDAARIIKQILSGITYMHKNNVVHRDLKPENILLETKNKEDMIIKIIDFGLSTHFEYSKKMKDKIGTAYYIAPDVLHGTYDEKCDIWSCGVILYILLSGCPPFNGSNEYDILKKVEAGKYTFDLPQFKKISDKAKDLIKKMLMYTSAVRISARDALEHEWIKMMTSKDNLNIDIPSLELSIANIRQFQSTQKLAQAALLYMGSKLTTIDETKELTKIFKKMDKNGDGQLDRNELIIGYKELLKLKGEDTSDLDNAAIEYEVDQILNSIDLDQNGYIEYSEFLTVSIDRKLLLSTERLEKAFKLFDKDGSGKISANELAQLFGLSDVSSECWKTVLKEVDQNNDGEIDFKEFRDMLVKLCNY

Unmarked numbers belong to inactive results. For some of these results: Potency and affinity values are given separately. Activity calls are given as the source filed them. Unless noted, how the calls were made is not given here.

Protein kinase 7 (PK7), Plasmodium falciparum 3D7 (PF3D7_0213400), sequence (Q7YTF7 1-343): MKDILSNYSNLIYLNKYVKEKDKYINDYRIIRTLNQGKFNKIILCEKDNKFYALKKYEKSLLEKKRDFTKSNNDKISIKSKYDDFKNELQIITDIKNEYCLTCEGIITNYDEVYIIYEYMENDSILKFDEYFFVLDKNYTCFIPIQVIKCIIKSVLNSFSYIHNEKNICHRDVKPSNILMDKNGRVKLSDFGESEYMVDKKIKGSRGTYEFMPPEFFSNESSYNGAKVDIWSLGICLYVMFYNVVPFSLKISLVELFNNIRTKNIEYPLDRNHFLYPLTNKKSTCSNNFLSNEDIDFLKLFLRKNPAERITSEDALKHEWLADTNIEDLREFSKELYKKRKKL
L-lactate dehydrogenase (Plasmodium falciparum (isolate CDC / Honduras)), sequence (Q27743 whole entry, looked up): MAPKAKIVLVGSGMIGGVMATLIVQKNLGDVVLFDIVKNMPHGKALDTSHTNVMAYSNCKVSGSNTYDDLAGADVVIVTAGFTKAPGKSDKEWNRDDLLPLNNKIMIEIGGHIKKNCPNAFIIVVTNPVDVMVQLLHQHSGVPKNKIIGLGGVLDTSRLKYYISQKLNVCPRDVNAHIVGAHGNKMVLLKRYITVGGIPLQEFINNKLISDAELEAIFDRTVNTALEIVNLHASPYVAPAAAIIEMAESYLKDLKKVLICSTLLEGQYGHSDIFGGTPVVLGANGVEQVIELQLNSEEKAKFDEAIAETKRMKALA

A word on the inhibition: it is the relative decrease from the control value, in per cent. For the molecule `O=S(=O)(NCCN1CCCC1)c1ccc(-c2ccc(CNCc3ccccc3)cc2)s1`, the growth inhibition was 17% in experiment [1] and 94% (active) in experiment [4]. For the same molecule, the inhibition is 34% in experiment [2] and -5% in experiment [3]. Moreover, the result in experiment [5], in experiment [6], in experiment [7] and in experiment [8] was inactive.

With `O=C(NC1CCN(c2ccc(F)cc2[N+](=O)[O-])CC1)c1cccs1`, the growth inhibition in experiment [1] was 91% (active); in experiment [4] it was 90% (active). The inhibition in experiment [2] was -9%; in experiment [3], -1%. Also, the result in experiment [5], in experiment [6], in experiment [7] and in experiment [8] was inactive.

On to `O=S(=O)(c1ccc(OCc2ccc(Cl)cc2)cc1)c1cc2c(cc1O)CCN(C1CCC1)CC2`, for which the growth inhibition was 63% (active) in experiment [1] and 99% (active) in experiment [4]. Moreover, the inhibition in experiment [2] is 11%; in experiment [3], 3%. Also, the result in experiment [5], in experiment [6], in experiment [7] and in experiment [8] was inactive.

Take `CCNc1cc(C(=O)N[C@@H](Cc2ccccc2)[C@H](O)CN[C@H](C)c2ccccc2)cc(N2CCCC2=O)c1`: the growth inhibition was 99% (active) in experiment [1] and 97% (active) in experiment [4]. Moreover, the inhibition in experiment [2] is -1%; in experiment [3], 6%. Also, the outcome in experiment [5], in experiment [6], in experiment [7] and in experiment [8] was inactive.

`Cc1c(CNCCCNc2cc(=O)c3ccccc3[nH]2)sc(C(F)F)c1Br`: the values for the growth inhibition in experiment [1] and in experiment [4] were 29% and 98% (active), respectively. For the same molecule, the inhibition in experiment [2] is 0%; in experiment [3], 5%. The outcome in experiment [5], in experiment [6], in experiment [7] and in experiment [8] was inactive.

On to `CC(C)CNC(=O)c1cncc(-c2cccc(CNC3Cc4ccccc4C3)c2)c1`, for which the growth inhibition was 19% in experiment [1] and 100% (active) in experiment [4]. Besides, the inhibition is 4% in experiment [2] and 1% in experiment [3]. Besides, the outcome in experiment [5], in experiment [6], in experiment [7] and in experiment [8] was inactive.

Consider `CCN1CCN(c2cc(C)c3cc(NC(=O)C=Cc4cccc(OC)c4OC)ccc3n2)CC1`, for which the values for the growth inhibition in experiment [1] and in experiment [4] were 38% and 99% (active), respectively. Moreover, the inhibition in experiment [2] is 18%; in experiment [3], -3%. Also, the outcome in experiment [5], in experiment [6], in experiment [7] and in experiment [8] was inactive.

On to `N#Cc1ccc(N(CCOc2ccc(Cl)c(F)c2)Cc2ccccc2C(F)(F)F)cc1C(F)(F)F`, for which the growth inhibition in experiment [1] was 43%; in experiment [4], 101% (active). For the same molecule, the inhibition is 17% in experiment [2] and -2% in experiment [3]. Further, the result in experiment [5], in experiment [6], in experiment [7] and in experiment [8] was inactive.

Consider `O=C(Nc1ccccc1)Nc1cccc(-c2cccc(-c3nc4ccc(F)cc4[nH]3)c2)c1`, for which the growth inhibition in experiment [1] was 41%; in experiment [4], 99% (active). Moreover, the inhibition is 38% in experiment [2] and 4% in experiment [3]. Besides, the outcome in experiment [5], in experiment [6], in experiment [7] and in experiment [8] was inactive.

Consider `COc1ccc(-c2nc(NC(=O)CS(=O)(=O)c3ccccc3)sc2C)cc1`, for which the growth inhibition is 82% (active) in experiment [1] and 99% (active) in experiment [4]. Besides, the inhibition in experiment [2] was 7%; in experiment [3], -9%. Also, the outcome in experiment [5], in experiment [6], in experiment [7] and in experiment [8] was inactive.

With `CCC1(C)N=C(N)N=C(N)N1c1ccccc1` (stereo not given), the growth inhibition in experiment [1] is -2%; in experiment [4] it was 98% (active). Also, the inhibition in experiment [2] was 6%; in experiment [3] it was 0%. Moreover, the result in experiment [5], in experiment [6], in experiment [7] and in experiment [8] was inactive.

Take `CC1(C)CCNc2cc(NC(=O)c3ccc(-c4ncccc4C(F)(F)F)cc3)ccc21`: the growth inhibition was 86% (active) in experiment [1] and 97% (active) in experiment [4]. Also, the results for the inhibition in experiment [2] and in experiment [3] were 7% and -3%, respectively. The outcome in experiment [5], in experiment [6], in experiment [7] and in experiment [8] was inactive.

Take `CC1(CCN2CCC(c3c[nH]c4cnccc34)CC2)CCCc2c(Br)cccc2C1=O` (stereo not given): the growth inhibition was 66% (active) in experiment [1] and 101% (active) in experiment [4]. For the same molecule, the inhibition was 14% in experiment [2] and 3% in experiment [3]. For the same molecule, the result in experiment [5], in experiment [6], in experiment [7] and in experiment [8] was inactive.

On to `CCCCCCCC1CCN(C[C@H](O)c2ccnc3ccc(OC)cc23)CC1`, for which the growth inhibition in experiment [1] was 81% (active); in experiment [4], 94% (active). Moreover, the inhibition in experiment [2] was 23%; in experiment [3] it was 3%. The result in experiment [5], in experiment [6], in experiment [7] and in experiment [8] was inactive.

Turning to `O=S(=O)(c1ccc(NC(=S)NN=Cc2ccccn2)cc1)N1CCCCC1`, the growth inhibition in experiment [1] is 56% (active); in experiment [4] it was 98% (active). The results for the inhibition in experiment [2] and in experiment [3] were 43% and -5%, respectively. Moreover, the result in experiment [5], in experiment [6], in experiment [7] and in experiment [8] was inactive.

Regarding `CC(C)NC(C)(C)CN(Cc1ccc(-c2ccc(C(F)(F)F)cc2)cc1)C(=O)Cn1c(CCc2cccc(F)c2F)nc(=O)c2ccccc21`, the growth inhibition in experiment [1] was 68% (active); in experiment [4], 94% (active). Further, the results for the inhibition in experiment [2] and in experiment [3] were 44% and 3%, respectively. The result in experiment [5], in experiment [6], in experiment [7] and in experiment [8] was inactive.

Regarding `O=C(COc1ccccc1)Nn1cnc2ccccc21`, the growth inhibition in experiment [1] was -3%; in experiment [4], 91% (active). In addition, the figures for the inhibition in experiment [2] and in experiment [3] were 2% and 3%, respectively. Besides, the outcome in experiment [5], in experiment [6], in experiment [7] and in experiment [8] was inactive.

`N#Cc1cccc(Nc2nccc(NCC(O)c3ccc(C(F)(F)F)cc3)n2)c1` (stereo not given): the growth inhibition is 98% (active) in experiment [1] and 102% (active) in experiment [4]. Further, the inhibition in experiment [2] was 23%; in experiment [3], 4%. Also, the outcome in experiment [5], in experiment [6], in experiment [7] and in experiment [8] was inactive.

As for `CCOc1ccc(-c2nonc2NC(=O)c2cccc(Cl)c2)cc1OCC`, the growth inhibition in experiment [1] was 99% (active); in experiment [4], 100% (active). The inhibition was -5% in experiment [2] and -8% in experiment [3]. Also, the result in experiment [5], in experiment [6], in experiment [7] and in experiment [8] was inactive.

`CCn1ncc2c(N3CCCC3=O)cc(C(=O)N[C@@H](Cc3ccccc3)[C@H](O)CNC(C)(C)c3cccc(OC)c3)cc21`: the growth inhibition in experiment [1] is 97% (active); in experiment [4] it was 98% (active). The results for the inhibition in experiment [2] and in experiment [3] were 6% and 0%, respectively. In addition, the outcome in experiment [5], in experiment [6], in experiment [7] and in experiment [8] was inactive.

For the origin of these results see PubChem BioAssay.
